# This is part of a sample that, as a whole, favours compounds with a hit. Of some 79,000 tested, about 15% had one in any assay. A number with no mark means an inactive call. Active and inactive are the calls of the source. Cut-off read from the data, not from the text of the source: active = growth inhibition above about 70%; inactive = the rest.
# Assays:
# [1] = NCI Yeast Anticancer Drug Screen. Data for the rad52 strain (AID 147);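 note: 0% = growth of vehicle-treated control cultures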; details: S. cerevisiae rad52 mutant growth inhibition, hits give high values
# In short: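 The repair-mutant yeast strain was incubated with compounds, then growth was read and inhibition derived relative to vehicle.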
# [2] = NCI Yeast Anticancer Drug Screen. Data for the wt1 strain (AID 149);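 note: 0% = growth of vehicle-treated wt1 cultures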; details: S. cerevisiae wt1 strain (SPY 50644) growth inhibition, hits give high values
# In short: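 Growth inhibition read against vehicle controls after compound exposure of the wt1 yeast strain.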
# [3] = NCI Yeast Anticancer Drug Screen. Data for the rad50EPP+ strain (AID 151);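 note: 0% = growth of vehicle-treated control cultures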; details: S. cerevisiae rad50 mutant strain, hits give high values
# In short: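 Vehicle-normalised growth inhibition; rad50EPP+ yeast strain, altered in DNA damage repair, compound-treated.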
# [4] = NCI Yeast Anticancer Drug Screen. Data for the mgt1 strain (AID 153); details: S. cerevisiae mgt1 mutant growth inhibition, hits give high values
# In short: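 Vehicle-normalized growth inhibition is determined in mgt1 yeast, a strain selected for a defined alteration in DNA repair or cell cycle control.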
# [5] = NCI Yeast Anticancer Drug Screen. Data for the rad50 strain (AID 155);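 note: 0% = growth of vehicle-only cultures of the same strain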; details: S. cerevisiae rad50 strain growth inhibition, hits give high values
# In short: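 Readout: growth inhibition relative to vehicle-treated cultures. Compound exposure was carried out in a genetically defined yeast strain deficient in DNA damage repair.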
# [6] = NCI Yeast Anticancer Drug Screen. Data for the mec2-1 strain (AID 157); details: S. cerevisiae mec2-1 strain, hits give high values
# In short: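 Mutant yeast (mec2-1) grown with compound; growth inhibition relative to vehicle control reported.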
# [7] = NCI Yeast Anticancer Drug Screen. Data for the rad14 strain (AID 159);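 note: 0% = growth of vehicle-treated control cultures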; details: S. cerevisiae rad14 strain growth inhibition, hits give high values
# In short: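 Growth inhibition vs vehicle controls; genetically altered yeast strain (DNA damage repair defect) treated with test compounds.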
# [8] = NCI Yeast Anticancer Drug Screen. Data for the sgs1 mgt1 strain (AID 161);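 note: 0% = growth of cultures given vehicle only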; details: S. cerevisiae sgs1 mgt1 strain, hits give high values
# In short: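 Yeast cells carrying a defined DNA-repair defect were exposed to test compounds. Growth inhibition was measured relative to vehicle-treated controls.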
# [9] = NCI Yeast Anticancer Drug Screen. Data for the CLN2oe strain (AID 163);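 note: 0% = growth of vehicle-only control cultures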; details: S. cerevisiae CLN2oe strain, hits give high values
# In short: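 Compounds are applied to yeast harbouring a defined cell-cycle control change; reduced growth compared with vehicle-treated controls gives the value.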
# [10] = NCI Yeast Anticancer Drug Screen. Data for the cln2 rad14 strain (AID 165);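 note: 0% = growth equal to vehicle treated cultures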; details: S. cerevisiae cln2 rad14 strain, hits give high values
# In short: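 Readout is yeast growth inhibition versus vehicle-treated controls, using a strain with cln2 and rad14 alterations exposed to compound.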
# [11] = NCI Yeast Anticancer Drug Screen. Data for the bub3 strain (AID 167); details: S. cerevisiae bub3 mutant strain, hits give high values
# In short: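 Readout: yeast growth inhibition, expressed relative to vehicle-only wells. The test organism is a mutant strain from a panel with lesions in DNA repair or checkpoint genes.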
# [12] = NCI Yeast Anticancer Drug Screen. Data for the wt2 strain (AID 169);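 note: 0% = growth of vehicle-treated yeast cultures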; details: S. cerevisiae wt2 strain growth inhibition, hits give high values
# In short: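 Against vehicle-treated controls, the growth of yeast exposed to each compound was compared, and the inhibition was recorded.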
# [13] = NCI Yeast Anticancer Drug Screen. Data for the sgs1 strain (AID 173);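 note: 0% = growth of vehicle-only control cultures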; details: S. cerevisiae sgs1 mutant, hits give high values
# In short: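 Each compound was added to cultures of the altered yeast strain. Growth was recorded, and inhibition was derived by comparison with vehicle controls.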
# [14] = NCI Yeast Anticancer Drug Screen. Data for the mlh1 rad18 strain (AID 175); details: S. cerevisiae mlh1 rad18 strain growth inhibition, hits give high values
# In short: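 Genetically defined yeast (DNA repair-deficient) exposed to compounds; growth inhibition determined relative to vehicle.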
# [15] = NCI Yeast Anticancer Drug Screen. Data for the rad18 strain (AID 177); details: S. cerevisiae rad18 mutant growth inhibition, hits give high values
# In short: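 Vehicle-treated cultures served as the baseline for scoring compound-induced growth inhibition in DNA-repair-mutant yeast.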
# [16] = at 5.0 µM (retest, dose inferred, filed as 0.5)
# [17] = at 50.0 µM (retest, dose inferred, filed as 5.0)
compound,measurement,setting,value
COc1ccc(/C=C2\NC(=S)N(/C=C3\C(=O)Oc4ccccc4C3=O)C2=O)cc1,growth inhibition,[1]; at 1.2 µM,-1%
same,growth inhibition,[1]; at 3.7 µM,-1%
same,growth inhibition,[1]; at 11.0 µM,3%
same,growth inhibition,[1]; at 33.0 µM,5%
same,growth inhibition,[1]; at 100.0 µM,21%
same,growth inhibition,[2]; at 1.2 µM,1%
same,growth inhibition,[2]; at 3.7 µM,1%
same,growth inhibition,[2]; at 11.0 µM,1%
same,growth inhibition,[2]; at 33.0 µM,4%
same,growth inhibition,[2]; at 100.0 µM,15%
same,growth inhibition,[3]; at 1.2 µM,-2%
same,growth inhibition,[3]; at 3.7 µM,-3%
same,growth inhibition,[3]; at 11.0 µM,-1%
same,growth inhibition,[3]; at 33.0 µM,-1%
same,growth inhibition,[3]; at 100.0 µM,-2%
same,growth inhibition,[4]; at 1.2 µM,-5%
same,growth inhibition,[4]; at 3.7 µM,-5%
same,growth inhibition,[4]; at 11.0 µM,-3%
same,growth inhibition,[4]; at 33.0 µM,-8%
same,growth inhibition,[4]; at 100.0 µM,28%
same,growth inhibition,[5]; at 1.2 µM,-4%
same,growth inhibition,[5]; at 3.7 µM,4%
same,growth inhibition,[5]; [16],3%
same,growth inhibition,[5]; at 11.0 µM,-17%
same,growth inhibition,[5]; at 33.0 µM,5%
same,growth inhibition,[5]; [17],24%
same,growth inhibition,[5]; at 50.0 µM,70.2% (active)
same,growth inhibition,[5]; at 100.0 µM,20%
same,growth inhibition,[6]; at 1.2 µM,0%
same,growth inhibition,[6]; at 3.7 µM,1%
same,growth inhibition,[6]; [16],-1%
same,growth inhibition,[6]; at 11.0 µM,3%
same,growth inhibition,[6]; at 33.0 µM,15%
same,growth inhibition,[6]; [17],1%
same,growth inhibition,[6]; at 50.0 µM,56.2%
same,growth inhibition,[6]; at 100.0 µM,24%
same,growth inhibition,[7]; at 1.2 µM,1%
same,growth inhibition,[7]; at 3.7 µM,0%
same,growth inhibition,[7]; at 11.0 µM,2%
same,growth inhibition,[7]; at 33.0 µM,7%
same,growth inhibition,[7]; at 100.0 µM,21%
same,growth inhibition,[8]; [16],0%
same,growth inhibition,[8]; [17],8%
same,growth inhibition,[8]; at 50.0 µM,84.2% (active)
same,growth inhibition,[9]; at 1.2 µM,-6%
same,growth inhibition,[9]; at 3.7 µM,-6%
same,growth inhibition,[9]; at 11.0 µM,-9%
same,growth inhibition,[9]; at 33.0 µM,11%
same,growth inhibition,[9]; at 100.0 µM,34%
same,growth inhibition,[10]; [16],41%
same,growth inhibition,[10]; [17],26%
same,growth inhibition,[10]; at 50.0 µM,89.2% (active)
same,growth inhibition,[11]; at 1.2 µM,-3%
same,growth inhibition,[11]; at 3.7 µM,-2%
same,growth inhibition,[11]; [16],-5%
same,growth inhibition,[11]; at 11.0 µM,-2%
same,growth inhibition,[11]; at 33.0 µM,4%
same,growth inhibition,[11]; [17],4%
same,growth inhibition,[11]; at 50.0 µM,79.2% (active)
same,growth inhibition,[11]; at 100.0 µM,15%
same,growth inhibition,[12]; at 1.2 µM,-6%
same,growth inhibition,[12]; at 3.7 µM,-1%
same,growth inhibition,[12]; at 11.0 µM,-1%
same,growth inhibition,[12]; at 33.0 µM,5%
same,growth inhibition,[12]; at 100.0 µM,27%
same,growth inhibition,[13]; at 1.2 µM,0%
same,growth inhibition,[13]; at 3.7 µM,2%
same,growth inhibition,[13]; at 11.0 µM,2%
same,growth inhibition,[13]; at 33.0 µM,20%
same,growth inhibition,[13]; at 100.0 µM,35%
same,growth inhibition,[14]; [16],4%
same,growth inhibition,[14]; [17],2%
same,growth inhibition,[14]; at 50.0 µM,72.8% (active)
same,growth inhibition,[15]; at 1.2 µM,-3%
same,growth inhibition,[15]; at 3.7 µM,-1%
same,growth inhibition,[15]; at 11.0 µM,1%
same,growth inhibition,[15]; at 33.0 µM,5%
same,growth inhibition,[15]; at 100.0 µM,14%

# From PubChem BioAssay (NCI)
